# Assay outcomes as filed in PubChem BioAssay.
# Rows were chosen to be rich in hits. Some 21% of all compounds tested hit in one or more screens of this group.
# DT40 TDP1 CPT: growth inhibition of DT40 Tdp1-/-;hTDP1 cells with camptothecin (screen for TDP1 inhibitors). 420,000 tested, 12% active. Potency, µM (series often up to 46.2 µM), inactives show at the top dose activity change, negative = growth inhibition, actives largely listed as inhibitors. chicken DT40 Tdp1-/-;hTDP1 cells + 20 nM CPT, ATP luminescence, 48 h; further: potency means the concentration at half of the fitted maximal effect; on the % scale 0 is the no-effect control and ±100 the full control effect; nearly all actives have a fitted effect of over 55% in size
#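 Chicken DT40 Tdp1-/- cells complemented with human TDP1, 400 cells/well, exposed to compounds plus 20 nM camptothecin for at least 48 h at 37 C; viability read as ATP content by CellTiter-Glo luminescence.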
# DRD3 antagonist: D3 dopamine receptor (human) antagonism. 360,000 tested, 2.5% active. AID 652054. D3R cells, DiscoveRx beta-arrestin luminescence, antagonist mode; hits give low values. max response, negative = inhibition, %. P35462; in the data active means max response below about -50%; inconclusive means no clear call, values can overlap the other calls; further: on the % scale 0 is the no-effect control and ±100 the full control effect
# Target sequence (P35462 whole entry, looked up): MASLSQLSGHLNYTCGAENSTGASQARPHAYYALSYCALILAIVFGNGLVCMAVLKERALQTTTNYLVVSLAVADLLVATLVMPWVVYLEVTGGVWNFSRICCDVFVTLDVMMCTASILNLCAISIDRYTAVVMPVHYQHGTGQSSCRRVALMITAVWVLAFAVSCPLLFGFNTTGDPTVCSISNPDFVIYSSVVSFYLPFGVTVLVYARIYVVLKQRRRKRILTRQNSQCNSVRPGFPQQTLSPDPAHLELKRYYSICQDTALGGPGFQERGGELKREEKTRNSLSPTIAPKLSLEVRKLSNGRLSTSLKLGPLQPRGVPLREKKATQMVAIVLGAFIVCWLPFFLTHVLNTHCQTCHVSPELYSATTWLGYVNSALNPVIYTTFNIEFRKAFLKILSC
#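 Cells expressing the human receptor were seeded at 1500 cells/well, incubated overnight at 37 degrees C in 5% CO2, then exposed to library compounds with dopamine controls for 90 minutes at 37 degrees C before luminescent detection.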
# ClpP mod: qHTS Assay for Activators of ClpP. ATP-dependent Clp protease proteolytic subunit (Bacillus subtilis (strain 168)), P80244. purified B. subtilis ClpP, FRET peptide cleavage, 20 min. Potency, µM (series often up to 57.5 µM), for inactives: at the top dose activity change, negative = active. 340,000 tested, 1.9% active. AID 651965, 2013; active means well fitted falling curve with a large enough effect; inconclusive means small, poorly fitted or top-dose-only effect; inactive means no such curve, though single readings can be large or run the other way; further: potency means the concentration at half of the fitted maximal effect; the source files actives as falling curves though it sought activators and does not explain the sign; nearly all actives have a fitted effect of over 65% in size
# Target sequence (P80244 whole entry, looked up): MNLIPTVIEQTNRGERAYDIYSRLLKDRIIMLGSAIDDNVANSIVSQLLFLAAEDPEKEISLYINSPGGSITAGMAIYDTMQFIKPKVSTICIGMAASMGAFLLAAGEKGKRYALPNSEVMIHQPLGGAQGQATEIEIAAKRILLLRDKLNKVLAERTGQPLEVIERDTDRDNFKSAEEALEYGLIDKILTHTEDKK
#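 FRET quenching reversal measured ClpP activation: 10 microg/mL B. subtilis ClpP at pH 8 with the FRET-FV decapeptide, read at 430 nm after 320 nm excitation. The 20-min minus 0-min signal was scaled between DMSO/no-enzyme wells and ADEP (5.8 microM final).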
# IL1B secr inh: blocks inflammasome-driven IL-1 beta release | THP-1 LPS/ATP IL-1B secretion, AlphaLISA, 16 h; hits give low values | AID 743279 | 360,000 tested, 4.7% active | activity change, % at 57.5 µM; in the data active means activity change below about -50%; inconclusive means mostly about -30% to -49%; further: on the % scale 0 is the no-effect control and ±100 the full control effect
#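 THP-1 cells pretreated 1 hr with compounds (up to 57.5 uM final), then stimulated with LPS (250 ng/mL final) plus ATP (1.25 mM final); secreted IL-1B measured by AlphaLISA after 16 hr, decreased signal indicating inhibition.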
# TDP1 cell noCPT: qHTS for Inhibitors of human tyrosyl-DNA phosphodiesterase 1 (TDP1): qHTS in cells in absence of CPT. 420,000 tested, 15% active. Potency, µM (highest dose often 46.2 µM), for the others: at the highest dose activity change, negative = growth inhibition, most hits filed as inhibitors. DT40 Tdp1-/- hTDP1 cells, no CPT, ATP luminescence, 48 h; further: potency means the concentration at half of the fitted maximal effect; on the % scale 0 is the no-effect control and ±100 the full control effect; nearly all actives have a fitted effect of over 55% in size
#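 Luminescent ATP content (CellTiter-Glo) served as the growth readout. Knockout chicken DT40 cells expressing human TDP1 were exposed to compounds without camptothecin for a minimum 48 hr at 37 °C.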
# DRD3 agonist: D3 dopamine receptor (human) agonism. D3R DiscoveRx beta-arrestin cells, luminescence, 90 min. max activation, %. 410,000 tested, 0.58% active. AID 652048; in the data active means max activation above about 30%; further: 0% is about no effect
#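 Agonist-mode cell screen: cells plated at 1500/well and incubated overnight at 37 °C, then exposed to library compounds for 90 min at 37 °C. Detection reagent was added for 30–60 min at room temperature, and luminescence was read.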
# * = called active by the depositor; ? = inconclusive; nt = no result shown; [ ] = dose if it differs, or a comment. Unless noted, the call rests on the fitted dose curve; in most records, active means well fitted inhibition curve with a large enough effect; inconclusive means small, poorly fitted or top-dose-only effect; inactive means flat fitted curve, though single readings scatter.
SMILES,DT40 TDP1 CPT,DRD3 antagonist,ClpP mod,IL1B secr inh,TDP1 cell noCPT,DRD3 agonist
COc1cccc(-c2cc3c(c(OC)c2)OCCN(S(=O)(=O)c2ccccc2OC(F)(F)F)C3)n1,2.6%[9.04 µM],nt,nt,nt,-6.2%,nt
COc1ccccc1NC(=O)c1cc2n(n1)C(C(F)(F)F)CC(c1ccc3c(c1)OCO3)N2 (configuration not stated),16.4µM*,21.6,1.1%,?,18.4µM*,5.3
CC(=NO)C1CCC2C3CCC4=CC(=NO)CCC4(C)C3C(O)CC12C (configuration not stated),13µM*,?,-2.7%,25.2,16.4µM*,-13.3
CCOC(=O)N1CCN(S(=O)(=O)c2ccc(C(=O)N(CCN(C)C)c3nc4ccc(CC)cc4s3)cc2)CC1,-12.0%,2.2,-1.8%,-18.5,-5.1%,-12.6
COc1ccc(CCN2C(=O)c3[nH]nc(-c4ccccc4O)c3C2c2ccccc2)cc1OC (configuration not stated),18.4µM*,-7.2,-9.9%,?,20.6µM*,4.2
CCCn1c2ccccc2c2cnn(CC(=O)NCCCN(Cc3ccccc3)C(C)C)c(=O)c21,?,nt,4.3%,nt,20.6µM*,-4.1
Cc1cc(NC(=O)C2(C)CCN2C(C)C)c2ccccc2n1 (configuration not stated),?,-10.5,?,90.4,20.6µM*,-0.7
CC1CCC(NC(=O)c2cccn2C)CC1 (configuration not stated),-26.0%,6.1,0.9%,-11.0,?,8.5
O=C(NCCC1=CCCCC1)c1ccc2c(c1)ncn2-c1ccc(F)c(F)c1,?,nt,-0.9%,nt,-29.1%,-12.3
Cc1ccccc1NC(=O)Nc1ccc2nc(N3CCN(C)CC3)cc(C)c2c1,?,nt,-0.6%,nt,?,-24.7
O=C(NCCc1cnn(-c2ccccc2)c1)c1cc(COc2c(F)cccc2F)on1,?,6.4,nt,-23.0,?,-0.3
COc1cccc(NC(=O)C2(C)CCCN2C(=O)C(C)C)c1OC (configuration not stated),-1.3%,6.9,-0.7%,0.0,-8.6%,75.4*
CCOc1ccnc2c1c(=O)n(Cc1cc(OC)cc(OC)c1)c(=O)n2C,-25.9%,1.9,-3.9%,36.2,-0.1%,0.6
O=C(CCCc1nc2ccccc2s1)N1CCN(c2ccccc2F)CC1,?,4.0,-0.8%,91.4,-14.2%,2.8
CCOC(=O)c1c(-c2ccccc2)csc1NC(=S)N(CC)CC,-8.7%,14.0,nt,105.0,?,1.8
CCn1cc(C(=O)NCc2ccco2)c(=O)c2cc(S(=O)(=O)N3CCCCCC3)ccc21,20.6µM*,0.0,2.6%,-28.2,?,-4.3
N#Cc1c(N)nc2c(c1-c1cccs1)CCCC2,-9.0%,5.7,-19.4%,15.4,-12.4%,-1.0
CCN(CC)CCCNC(=O)c1ccc2c(c1)NC(=O)C(CS(=O)(=O)Cc1ccc(F)cc1Cl)N2 (configuration not stated),-14.6%,nt,3.16µM*,nt,-2.0%,-26.4
O=C(O)c1ccc(CN2C(=O)CSC2=S)cc1,18.4µM*,15.2,0.8%,-20.2,18.4µM*,-0.7
NC(=S)NN=C1c2cc(OCCN3CCOCC3)ccc2-c2ccc(OCCN3CCOCC3)cc21,16.4µM*,1.9,nt,-96.0*,16.4µM*,4.8
CC(=NO)C1CCC2C3CCC4=CC(=NO)CCC4(C)C3C(=O)CC12C (configuration not stated),13µM*,-2.7,nt,44.0,16.4µM*,-1.9
O=C(CC(Cc1ccccc1)C(=O)O)Nc1ccc(Cl)c(Cl)c1 (configuration not stated),5.7%,-20.3,nt,-12.2,6.2%,-6.4
CC(C)(C)C1CCC(OC(=O)C[N+]2(C)CCCCC2)CC1 (configuration not stated),?,-14.3,nt,-6.5,10.3µM*,8.3
CC(C)CC1=C/C(=C/c2ccc(-c3ccccc3)o2)C(=O)O1,?,0.0,25.1µM*,0.0,16.4µM*,0.9
O=C(Nc1cccnc1)c1cccc(S(=O)(=O)Nc2cccc(Cl)c2)c1,?,-3.6,-0.1%,-23.3,?,1.9
SMILES,DT40 TDP1 CPT,DRD3 antagonist,ClpP mod,IL1B secr inh,TDP1 cell noCPT,DRD3 agonist
CCCC(=O)C1=C(c2ccc(C)c(C)c2)N(C(=O)CCC)n2c(CC)nnc2S1,?,nt,1.3%,nt,23.1µM*,1.4
CCCCN1CC(COCc2ccccc2)Oc2cccc(OCc3ccc(OC)cc3)c2S1(=O)=O (configuration not stated),5.8µM*,17.6,-2.4%,14.5,4.11µM*,1.6
Cc1cc(C)c(NC(=O)CN2C(=O)NC3(CCCc4ccccc43)C2=O)c(Cl)c1 (configuration not stated),?,-20.7,nt,-19.7,18.4µM*,-0.9
CC(O)(c1cccc(F)c1)c1nc(-c2cc3ccccc3o2)cs1 (configuration not stated),?,?,-0.4%,27.0,23.1µM*,-19.7
Cc1cccc(C(=O)N2CCC(Cc3ccccc3)CC2)c1[N+](=O)[O-],8.2µM*,-1.5,0.0%,-86.9*,6.51µM*,2.7
Clc1ccccn1,17.7%,4.4,-1.0%,-2.5,1.2%,2.5
CC(C)N1CCC1(C)C(=O)Nc1nccc2cccnc12 (configuration not stated),4.11µM*,38.5,4.5%,0.2,5.17µM*,-2.0
CCc1nc2ccccc2c(C(=O)OCc2nc3ccccc3c(=O)[nH]2)c1C,3.26µM*,65.2,nt,-56.0*,4.61µM*,24.2
O=P(Cc1ccccc1)(Cc1ccccc1)c1ccccc1,?,-18.4,31.6µM*,-2.6,?,0.8
C[C@@H](NCCCc1cccc(C(F)(F)F)c1)c1cccc2ccccc12,9.44µM*,nt,1.4%,nt,8.41µM*,-16.1
CN(C)CCN(C(=O)c1ccc2ccccc2c1)c1nc2ccc(Br)cc2s1,?,-54.9*,1.3%,-11.1,?,-4.8
COc1ccccc1Nc1cc(C(=O)NC2CCC(C)CC2)c2ccccc2n1 (configuration not stated),3.4%,nt,4.3%,nt,-22.1%,6.9
CC(C)CC(=O)N1CCN(Cc2ccc(Cl)cc2)CC1,-3.0%,16.2,-0.1%,-18.2,?,4.0
Nc1nc(NCC2CCCO2)nc(Nc2ccccc2)c1[N+](=O)[O-] (configuration not stated),?,9.4,-1.1%,-8.8,?,2.9
COc1ccc(NC(=O)CCS(=O)(=O)c2nc(-c3ccc4c(c3)OCO4)cc(C(F)(F)F)n2)c(OC)c1,?,nt,4.2%,nt,?,-6.7
COc1ccc(CNS(=O)(=O)c2ccc(C3CNC(=O)C3)cc2)cc1 (configuration not stated),-29.6%,-142.0*,1.4%,0.0,-9.0%,3.3
O=C(CSc1ccc(Cl)cc1)N1CCC(c2nc3ccccc3s2)CC1,25.9µM*,1.0,-6.2%,-1.6,?,3.8
O=C(NCC(c1ccco1)N1CCc2ccccc21)c1cccc([N+](=O)[O-])c1 (configuration not stated),16.4µM*,6.0,nt,-4.2,20.6µM*,0.9
